Laboratory results as given in PubChem BioAssay (EPA / NIEHS).
“And” between values parts separate entries of the source, which are not always exact repeats. Identical values can stand only once. More than one record can exist for a structure, and the calls need not agree. The source made the active and inactive calls. The calls were made as follows: active = hit-call score of the fitted dose curve at least 0.9, where 1 is the maximum; inactive = score below 0.9.

Assays:
[1] = read-out: Interleukin-6 (IL6), IL6 (gene 3569); assay: BSK_CASM3C_IL6: BioMAP Diversity Plus: CASM3C Assay for Interleukin-6 (IL6) Biomarker Activity for (AID 2283040); settings: primary human coronary artery smooth muscle cells; actives raise or lower the signal
[2] = read-out: Tissue plasminogen activator (tPA), PLAT (gene 5327); assay: BSK_BE3C_tPA: BioMAP Diversity Plus: BE3C Assay for Tissue plasminogen activator (tPA) Biomarker Activity (AID 2283041); settings: primary human bronchial epithelial cells; actives raise or lower the signal
Outline: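 Gain- or loss-of-signal in tPA, measured by ELISA, derived by bidirectional fitting against DMSO. Cells: human primary bronchial epithelial; read at 24 h after chemical dosing.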

[3] = read-out: Interleukin-8 (IL8), CXCL8 (gene 3576); assay: BSK_CASM3C_IL8: BioMAP Diversity Plus: CASM3C Assay for Interleukin-8 (IL8) Biomarker Activity (AID 2283042); settings: primary human coronary artery smooth muscle cells; actives raise or lower the signal;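 also: IL-8 protein level quantified by ELISA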
[4] = read-out: Human Leukocyte Antigen - DR isotype (HLADR), HLA-DRA (gene 3122); assay: BSK_CASM3C_HLADR: BioMAP Diversity Plus: CASM3C Assay for Human Leukocyte Antigen - DR isotype (HLADR) Biomarker Activity (AID 2283043); settings: primary human coronary artery smooth muscle cells; actives raise or lower the signal;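 also: cell-surface HLA-DR protein level quantified by ELISA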
[5] = read-out: Macrophage colony-stimulating factor (MCSF), CSF1 (gene 1435); assay: BSK_CASM3C_MCSF: BioMAP Diversity Plus: CASM3C Assay for Macrophage colony-stimulating factor (MCSF) Biomarker Activity (AID 2283044); settings: primary human coronary artery smooth muscle cells; actives raise or lower the signal;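 also: M-CSF protein amount quantified by ELISA after 24 h exposure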
[6] = read-out: Low-density lipoprotein receptor (LDLR), LDLR (gene 3949); assay: BSK_CASM3C_LDLR: BioMAP Diversity Plus: CASM3C Assay for Low-density lipoprotein receptor (LDLR) Biomarker Activity (AID 2283045); settings: primary human coronary artery smooth muscle cells; actives raise or lower the signal;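 also: LDLR protein level on the cell surface quantified by ELISA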
[7] = read-out: Monocyte Chemoattractant Protein-1 (MCP1), CCL2 (gene 6347); assay: BSK_CASM3C_MCP1: BioMAP Diversity Plus: CASM3C Assay for Monocyte Chemoattractant Protein-1 (MCP1) Biomarker Activity (AID 2283046); settings: primary human coronary artery smooth muscle cells; actives raise or lower the signal;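 also: MCP-1 level quantified by ELISA 24 h after dosing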
[8] = BSK_CASM3C_Proliferation: Cell Proliferation Assessment in the BioMAP Diversity Plus: CASM3C Assay (AID 2283047); settings: primary human coronary artery smooth muscle cells;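 also: sulforhodamine B total protein stain as relative cell number at 560 nm; sub-confluent cells exposed 48 h before staining; fitted both ways against DMSO so gain or loss of cell number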
[9] = read-out: Monokine induced gamma interferon (MIG), CXCL9 (gene 4283); assay: BSK_CASM3C_MIG: BioMAP Diversity Plus: CASM3C Assay for Monokine induced gamma interferon (MIG) Biomarker Activity (AID 2283048); settings: primary human coronary artery smooth muscle cells; actives raise or lower the signal;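 also: MIG protein level measured by ELISA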
[10] = read-out: serum amyloid A (SAA), SAA1 (gene 6288); assay: BSK_CASM3C_SAA: BioMAP Diversity Plus: CASM3C Assay for serum amyloid A (SAA) Biomarker Activity (AID 2283049); settings: primary human coronary artery smooth muscle cells; actives raise or lower the signal;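 also: SAA protein level quantified by ELISA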
[11] = BSK_CASM3C_SRB: Viability Assessment in the BioMAP Diversity Plus: CASM3C Assay (AID 2283050); settings: primary human coronary artery smooth muscle cells;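 also: total protein by SRB staining as cytotoxicity measure in parallel cultures; cells exposed to compound for 24 h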
[12] = read-out: Thrombomodulin, THBD (gene 7056); assay: BSK_CASM3C_Thrombomodulin: BioMAP Diversity Plus: CASM3C Assay for Thrombomodulin Biomarker Activity (AID 2283051); settings: primary human coronary artery smooth muscle cells; actives raise or lower the signal;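 also: thrombomodulin protein level measured by ELISA 24 h after dosing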
[13] = read-out: Tissue Factor, F3 (gene 2152); assay: BSK_CASM3C_TissueFactor: BioMAP Diversity Plus: CASM3C Assay for Tissue Factor Biomarker Activity (AID 2283052); settings: primary human coronary artery smooth muscle cells; actives raise or lower the signal;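 also: cell surface tissue factor protein level read by ELISA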
[14] = read-out: Interferon-gamma inducible Protein 10 (IP10), CXCL10 (gene 3627); assay: BSK_hDFCGF_IP10: BioMAP Diversity Plus: hDFCGF Assay for Interferon-gamma inducible Protein 10 (IP10) Biomarker Activity (AID 2283053); settings: primary human foreskin fibroblasts; actives raise or lower the signal
Outline: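 Cells: human dermal foreskin fibroblasts. Exposure: 24 h post-dosing. Detection: IP-10 ELISA, with values expressed against DMSO controls and fitted in both directions.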

[15] = read-out: Urokinase-type plasminogen activator receptor (uPAR), PLAUR (gene 5329); assay: BSK_CASM3C_uPAR: BioMAP Diversity Plus: CASM3C Assay for Urokinase-type plasminogen activator receptor (uPAR) Biomarker Activity (AID 2283054); settings: primary human coronary artery smooth muscle cells; actives raise or lower the signal;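 also: cell-surface uPAR protein level quantified by ELISA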
[16] = read-out: Vascular cell adhesion molecule 1 (VCAM1), VCAM1 (gene 7412); assay: BSK_CASM3C_VCAM1: BioMAP Diversity Plus: CASM3C Assay for Vascular cell adhesion molecule 1 (VCAM1) Biomarker Activity (AID 2283055); settings: primary human coronary artery smooth muscle cells; actives raise or lower the signal;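 also: VCAM-1 protein level quantified by ELISA on the cells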
[17] = read-out: Collagen III, COL3A1 (gene 1281); assay: BSK_hDFCGF_CollagenIII: BioMAP Diversity Plus: hDFCGF Assay for Collagen III Biomarker Activity (AID 2283056); settings: primary human foreskin fibroblasts; actives raise or lower the signal
Outline: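 Response relative to DMSO, fitted in both directions, reflects ELISA-measured collagen III in human primary skin fibroblasts 24 h after compound addition.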

[18] = read-out: Epidermal growth factor receptor (EGFR), EGFR (gene 1956); assay: BSK_hDFCGF_EGFR: BioMAP Diversity Plus: hDFCGF Assay for Epidermal growth factor receptor (EGFR) Biomarker Activity (AID 2283057); settings: primary human foreskin fibroblasts; actives raise or lower the signal
Outline: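 Dosing human primary skin fibroblasts, then measuring surface EGFR by ELISA at 24 h, gives the endpoint; gains and losses relative to DMSO were fitted in both directions.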

[19] = read-out: Interleukin-8 (IL8), CXCL8 (gene 3576); assay: BSK_hDFCGF_IL8: BioMAP Diversity Plus: hDFCGF Assay for Interleukin-8 (IL8) Biomarker Activity (AID 2283058); settings: primary human foreskin fibroblasts; actives raise or lower the signal
Outline: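 Fibroblast monolayers (human foreskin, hDFCGF) received test chemical for 24 h before ELISA detection of IL-8; either increases or decreases relative to DMSO count as activity.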

[20] = BSK_hDFCGF_Proliferation: Cell Proliferation Assessment in the BioMAP Diversity Plus: hDFCGF Assay (AID 2283059); settings: primary human foreskin fibroblasts;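 also: curves fitted for both rise and fall of signal versus DMSO baseline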
Outline: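 Total protein read at 560 nm after 0.1% SRB staining of TCA-fixed human skin fibroblasts, […]. Activity is fitted in both directions relative to DMSO as baseline.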

Measured: AC50

CC1=CC(C)C(C=O)C(C)C1 (configuration not stated) (tested in a mixture with another compound)
inactive: [1] | [2] | [3] | [4] | [5] | [6] | [7] | [8] | [9] | [10] | [11] | [12] | [13] | [14] | [15] | [16] | [17] | [18] | [19] | [20]

NC(=O)c1c(Cl)cccc1Cl
inactive: [1] | [2] | [3] | [4] | [5] | [6] | [7] | [8] | [9] | [10] | [11] | [12] | [13] | [14] | [15] | [16] | [17] | [18] | [19] | [20]

O=C(O)C(F)(F)OC(F)(F)C(F)(F)OC(F)(F)C(F)(F)C(F)(F)C(F)(F)F
active: [2] 12.4 µM | [7] 48 µM | [14] 15.6 µM and 18.7 µM | [17] 22.3 µM and 29.2 µM
inactive: [1] | [2] | [3] | [4] | [5] | [6] | [7] | [8] | [9] | [10] | [11] | [12] | [13] | [15] | [16] | [18] | [19] | [20]

CCn1cc(C(=O)O)c(=O)c2ccc(C)nc21
inactive: [1] | [2] | [3] | [4] | [5] | [6] | [7] | [8] | [9] | [10] | [11] | [12] | [13] | [14] | [15] | [16] | [17] | [18] | [19] | [20]

c1ccc(OCCOc2ccccc2)cc1
inactive: [1] | [2] | [3] | [4] | [5] | [6] | [7] | [8] | [9] | [10] | [11] | [12] | [13] | [14] | [15] | [16] | [17] | [18] | [19] | [20]

CC(C)(C)c1cccc(O)c1
inactive: [1] | [2] | [3] | [4] | [5] | [6] | [7] | [8] | [9] | [10] | [11] | [12] | [13] | [14] | [15] | [16] | [17] | [18] | [19] | [20]

CC(C)(CO)CO
inactive: [1] | [2] | [3] | [4] | [5] | [6] | [7] | [8] | [9] | [10] | [11] | [12] | [13] | [14] | [15] | [16] | [17] | [18] | [19] | [20]

O=S1(=O)CC(Cl)(Cl)C(Cl)(Cl)C1
active: [1] 1.44 µM | [2] 0.964 µM | [3] 1.3 µM | [4] 0.421 µM | [5] 0.908 µM | [6] 0.389 µM | [7] 1.11 µM | [8] 0.113 µM | [9] 2.22 µM | [10] 0.764 µM | [11] 0.82 µM | [12] 7.52 µM | [13] 2.07 µM | [14] 961 nM | [15] 1.05 µM | [16] 0.93 µM | [17] 1.35 µM | [20] 0.016 µM
inactive: [18] | [19]

CCCCCCCC1CCCC1=O (configuration not stated)
inactive: [3] | [12] | [14] | [17] | [18] | [19]
active: [1] 31 µM | [2] 33.4 µM | [4] 35.2 µM | [5] 31.9 µM | [6] 30.5 µM | [7] 34.3 µM | [8] 31.2 µM | [9] 31.8 µM | [10] 36.2 µM | [11] 36.6 µM | [13] 31.8 µM | [15] 29.5 µM | [16] 30.9 µM | [20] 33.3 µM

OCCN1CCOCC1
inactive: [1] | [2] | [3] | [4] | [5] | [6] | [7] | [8] | [9] | [10] | [11] | [12] | [14] | [15] | [16] | [17] | [18] | [19] | [20]
active: [13] 2.22 µM

CC=CC(=O)C1=C(C)C=CCC1(C)C
inactive: [1] | [2] | [3] | [4] | [5] | [6] | [7] | [8] | [9] | [10] | [11] | [12] | [13] | [14] | [15] | [16] | [17] | [18] | [19] | [20]
